Assay [1] is described as follows: Quantitative High-Throughput drug screen in 47 multiple myeloma cell lines against the NCATS MIPE library collection: U266_ATCC cell viability assay (AID 1919864). Note: nearly all actives have a fitted effect of over 35% in size. Note: potency is the fitted concentration of half-maximal effect. An outline of the steps: (§1)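 Plated at 500 cells per well, myeloma lines received MIPE 4.0 compounds by pin tool. Following 48 h culture at 37 °C, CellTiter-Glo luminescence gave viability relative to DMSO and media-only controls.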

A short description of assay [2]: Quantitative High-Throughput drug screen in 47 multiple myeloma cell lines against the NCATS MIPE library collection: RPMI8226_ATCC cell viability assay (AID 1919871). Note: nearly all actives have a fitted effect of over 30% in size. Note: potency is the fitted concentration of half-maximal effect. An outline of the steps: as §1
Assay [3] can be described thus: Quantitative High-Throughput drug screen in 47 multiple myeloma cell lines against the NCATS MIPE library collection: OPM2_DSMZ cell viability assay (AID 1919872). Note: nearly all actives have a fitted effect of over 30% in size. Note: potency is the fitted concentration of half-maximal effect. The essentials:
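CellTiter-Glo ATP luminescence gave viability after 48 h compound treatment at 37C of 500 multiple myeloma cells per well. Normalisation used DMSO-only wells as 100% and media-only wells as 0% viability; primary qHTS of approved and investigational drugs.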

The nature of assay [4]: Quantitative High-Throughput drug screen in 47 multiple myeloma cell lines against the NCATS MIPE library collection: KMS11_JCRBsus cell viability assay (AID 1919873). Note: nearly all actives have a fitted effect of over 50% in size. Note: potency is the fitted concentration of half-maximal effect. An outline of the steps: as §1
Assay [5] can be described thus: Quantitative High-Throughput drug screen in 47 multiple myeloma cell lines against the NCATS MIPE library collection: KMS28BM_JCRB cell viability assay (AID 1919874). Note: nearly all actives have a fitted effect of over 35% in size. Note: potency is the fitted concentration of half-maximal effect. An outline of the steps:
as §1

The nature of assay [6]: Quantitative High-Throughput drug screen in 47 multiple myeloma cell lines against the NCATS MIPE library collection: UTMC2_PLB cell viability assay (AID 1919868). Note: nearly all actives have a fitted effect of over 55% in size. The conditions noted are these: CellTiter-Glo ATP luminescence, 48 h; viability (% of DMSO control): at 45.8 µM (top of the series). The essentials:
as §1
A general note: ATP-based viability assays read luminescence as a measure of living cells.

Assay [7] in a line: Quantitative High-Throughput drug screen in 47 multiple myeloma cell lines against the NCATS MIPE library collection: PE2_PLB cell viability assay (AID 1919869). Note: nearly all actives have a fitted effect of over 35% in size. Note: potency is the fitted concentration of half-maximal effect. An outline of the steps: as §1
Assay [8] in a line: Quantitative High-Throughput drug screen in 47 multiple myeloma cell lines against the NCATS MIPE library collection: XG6_PLB cell viability assay (AID 1919865). Note: nearly all actives have a fitted effect of over 40% in size. Note: potency is the fitted concentration of half-maximal effect. An outline of the steps: as §1
The nature of assay [9]: Quantitative High-Throughput drug screen in 47 multiple myeloma cell lines against the NCATS MIPE library collection: XG1_PLB cell viability assay (AID 1919866). Note: nearly all actives have a fitted effect of over 35% in size. Note: potency is the fitted concentration of half-maximal effect. The essentials: as §1
Assay [10] in a line: Quantitative High-Throughput drug screen in 47 multiple myeloma cell lines against the NCATS MIPE library collection: VP6_DJ cell viability assay (AID 1919867). Note: nearly all actives have a fitted effect of over 40% in size. Note: potency is the fitted concentration of half-maximal effect. An outline of the steps: as §1
Assay [11] can be described thus: Quantitative High-Throughput drug screen in 47 multiple myeloma cell lines against the NCATS MIPE library collection: PCM6_Riken cell viability assay (AID 1919870). Note: nearly all actives have a fitted effect of over 30% in size. Note: potency is the fitted concentration of half-maximal effect. The essentials: as §1
The target in assay [12] is Cytochrome P450 2C19 (Homo sapiens) (UniProt P33261). Briefly: qHTS for inhibitors of CYP2C19 against the NCATS DSHEA and TCM libraries (AID 1919974).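 Note: luminescence from luciferin released by CYP2C19 oxidation of a pro-luciferin substrate; potency is the fitted concentration of half-maximal effect.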 The conditions noted are these: CYP2C19 enzyme inhibition, luminescence qHTS. An outline of the steps: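 Light output from converted D-luciferin reports remaining CYP activity. Compounds preincubate with enzyme and substrate for 15 min; NADPH regeneration (1x final) runs the reaction for 30-45 min.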
A general note: In qHTS, concentration-response curves come from the screen itself.

A short description of assay [13]: KB-3-1 P-gp reporter qHTS against the NCATS DSHEA and TCM libraries (AID 1919975). Note: 0% is about no effect. The essentials:
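CellTiter-Glo luminescence viability readout; KB-3-1 parental cells, 500/well, attached ~4 h, then compound for ~72 h, 37C, 5% CO2. Bortezomib intraplate control.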

Assay [14] can be described thus: qHTS Counterscreen for compound interference against the NCATS DSHEA and TCM libraries (AID 1919978).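 Note: compounds preincubated with 1 µM D-luciferin or buffer before detection reagent; % of control where 0% means no effect.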 The note with it: firefly luciferase detection reagent interference, luminescence. An outline of the steps: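 Luminescence counterscreen for detection-kit interference: compounds at 19.5 nM–39.8 uM final, 15 min RT with 1 uM D-luciferin or buffer only; detection reagent added, 30 min RT, then read.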

A short description of assay [15]: Dual reporter qHTS for agonist of Pregnane X Receptor (hPXR) against the NCATS DSHEA and TCM libraries: Fluorescence readout (AID 1920058). Note: 0% is about no effect. The essentials: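 Measures viability of the PXR reporter HepG2 line by protease-substrate fluorescence (405/540 nm), taken 1 h after CellTiter-Fluor addition. Substances are tested as concentration series over a ~24 h exposure, with rifampicin as agonist control.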

Assay [16] concerns the target Nuclear receptor subfamily 1 group I member 2 (Homo sapiens) (UniProt O75469). The experiment in a line: Dual reporter qHTS for agonist of Pregnane X Receptor (hPXR) against the NCATS DSHEA and TCM libraries: Luminescence readout (AID 1920059). Note: potency is the fitted concentration of half-maximal effect. An outline of the steps:
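Luminescent PXR reporter read (ONE-Glo) after a CellTiter-Fluor viability read, following 24 h, 37C treatment of HepG2 cells stably carrying hPXR-Luc.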

Each structure is given as a SMILES string. Unmarked numbers belong to inactive results. Records with an inconclusive call do not appear. Active and inactive are the calls of the source. Calls come from the whole dose curve; as a rule, active = well fitted curve in the direction sought with a large enough effect; inconclusive = small, poorly fitted or top-dose-only effect, or another doubt; inactive = no such curve, though single readings can be large; an effect the other way counts as inactive or inconclusive.

Sequence of Cytochrome P450 2C19 (Homo sapiens) (P33261 whole entry, looked up): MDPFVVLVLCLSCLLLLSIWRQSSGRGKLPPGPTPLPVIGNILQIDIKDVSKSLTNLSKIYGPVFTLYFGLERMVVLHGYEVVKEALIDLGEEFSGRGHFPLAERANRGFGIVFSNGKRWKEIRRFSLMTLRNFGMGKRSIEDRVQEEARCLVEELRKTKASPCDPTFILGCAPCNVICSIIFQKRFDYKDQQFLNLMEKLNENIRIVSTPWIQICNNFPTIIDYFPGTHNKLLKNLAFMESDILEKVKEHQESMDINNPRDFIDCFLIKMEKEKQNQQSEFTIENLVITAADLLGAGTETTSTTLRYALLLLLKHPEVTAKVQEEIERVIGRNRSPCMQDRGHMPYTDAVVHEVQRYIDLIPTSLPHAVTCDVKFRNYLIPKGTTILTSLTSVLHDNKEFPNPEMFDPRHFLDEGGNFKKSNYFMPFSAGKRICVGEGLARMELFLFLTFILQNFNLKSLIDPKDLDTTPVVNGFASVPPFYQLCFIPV
Sequence of Nuclear receptor subfamily 1 group I member 2 (Homo sapiens) (O75469 whole entry, looked up): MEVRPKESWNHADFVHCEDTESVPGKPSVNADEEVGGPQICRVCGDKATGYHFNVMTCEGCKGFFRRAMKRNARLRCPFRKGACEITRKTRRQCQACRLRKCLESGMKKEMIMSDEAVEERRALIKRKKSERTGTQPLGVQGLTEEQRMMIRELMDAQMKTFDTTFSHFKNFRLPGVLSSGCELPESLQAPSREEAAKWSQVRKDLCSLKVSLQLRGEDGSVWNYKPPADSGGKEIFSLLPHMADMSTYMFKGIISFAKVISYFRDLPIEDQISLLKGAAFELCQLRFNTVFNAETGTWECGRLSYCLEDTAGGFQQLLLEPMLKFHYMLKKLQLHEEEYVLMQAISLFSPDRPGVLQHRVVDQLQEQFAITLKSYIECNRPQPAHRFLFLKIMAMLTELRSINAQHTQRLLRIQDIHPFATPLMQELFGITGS

Regarding `N[C@@]1(C(=O)O)CS(=O)(=O)[C@H]2[C@H](C(=O)O)[C@H]21`, the Potency in assay [1] is 4.18 µM (active). In addition, the Potency result in [2], in assay [3], in assay [4] and in assay [5] was “inactive” throughout.

As for `CC=CCC(C)C(O)C1C(=O)NC(CC)C(=O)N(C)CC(=O)N(C)C(CC(C)C)C(=O)NC(C(C)C)C(=O)N(C)C(CC(C)C)C(=O)NC(C)C(=O)NC(C)C(=O)N(C)C(CC(C)C)C(=O)N(C)C(CC(C)C)C(=O)N(C)C(C(C)C)C(=O)N1C` (stereo unspecified), the Potency result in [1] and in assay [4] was “inactive” each time.

As for `OC[C@H]1O[C@@H](Oc2cc(O)cc(C=Cc3ccc(O)cc3)c2)[C@H](O)[C@@H](O)[C@H]1O`, the Potency result in assay [1], in assay [6], in assay [7], in [2], in assay [3] and in [4] was “inactive” each time. The Potency entry in assay [5] was “inactive”.

Regarding `O=C(NOCC(O)CO)c1cc(Br)c(F)c(F)c1Nc1ccc(I)cc1F` (stereo unspecified), the Potency entry in [1], in assay [2] and in assay [3] was “inactive” throughout. Further, in assay [8], the Potency was 2.35 µM (active).

In the case of `CC(C)(C)c1cc(C(=O)O)c(NC(=O)Nc2ccc3[nH]ncc3c2)s1`, the Potency entry in [8], in assay [9], in assay [10], in assay [6], in assay [11] and in assay [2] was “inactive” throughout. Further, the Potency entry in assay [3] and in assay [4] was “inactive” in each case. In assay [7], the Potency is 16.6 µM (active).

As for `CC(=O)OC1C(C)OC(Oc2c(-c3ccc(O)cc3)oc3cc(O)cc(O)c3c2=O)C(O)C1OC(C)=O` (stereo unspecified), the Potency was 18.7 µM (active) in assay [1] and 10.5 µM (active) in assay [2]. Further, the Potency entry in assay [9], in assay [10], in assay [3] and in [5] was “inactive” in each case.

With `CCC(CC)[C@H](NC(C)=O)[C@@H]1[C@H](O)[C@@H](C(=O)O)C[C@@H]1N=C(N)N`, the Potency result in assay [8], in [9], in assay [7], in assay [11], in [2] and in assay [3] was “inactive” in each case. The Potency result in assay [4] was “inactive”. The Potency in [10] was 4.18 µM (active).

For the molecule `CC(=O)N(C)C1(c2ccccc2)CCN(CCC[C@]2(c3ccc(Cl)c(Cl)c3)CCCN(C(=O)c3ccccc3)C2)CC1`, the Potency in [1] was 23.5 µM (active); in assay [8], 8.33 µM (active); in [7] it was 20.9 µM (active); in assay [11] it was 13.2 µM (active); in assay [2], 23.5 µM (active); in assay [4], 9.35 µM (active). Besides, the Potency in assay [5] is 20.9 µM (active).

For the molecule `C[C@]12CC[C@@H]3c4ccc(O)cc4CC[C@H]3[C@H]1C[C@@H](O)[C@H]2O`, the figures for the Potency in [1] and in assay [8] were 18.7 µM (active) and 5.9 µM (active), respectively. Besides, the Potency entry in assay [6], in [3] and in [5] was “inactive” in each case.

On to `O=c1cc(-c2ccc(O)cc2)oc2cc(O)cc(O)c12`, for which the Potency in assay [1] is 20.9 µM (active); in assay [7], 20.9 µM (active); in [2] it was 23.5 µM (active); in assay [4], 20.9 µM (active); in [12], 6.31 µM (active); in assay [16], 31.6 µM (active). Further, the Potency result in assay [6] was “inactive”. Besides, the outcome in assay [13] and in [15] was inactive. The max response in assay [14] was -0.0344%.

In the case of `NC(=O)c1ccc2nc(-c3ccc(Oc4ccc(Cl)cc4)cc3)[nH]c2c1`, the Potency result in assay [1] and in assay [11] was “inactive” in each case. Moreover, the values for the Potency in assay [10] and in assay [4] were 6.62 µM (active) and 11.8 µM (active), respectively.

`COc1ccc(Cc2ccc(NC(N)=O)cc2)cc1-c1cccc(Cl)c1`: the Potency is 8.33 µM (active) in [1] and 13.2 µM (active) in [5]. The Potency entry in assay [9], in assay [7], in [2] and in [3] was “inactive” in each case.

For the molecule `C[N+](C)(C)CC(=O)O`, the Potency result in assay [1], in [8], in [7], in [11], in assay [4] and in assay [5] was “inactive” each time.

For the molecule `COCCCCC(=NOCCN)c1ccc(C(F)(F)F)cc1`, the Potency in assay [1] was 16.6 µM (active); in assay [7], 18.7 µM (active); in [3] it was 16.6 µM (active).

As for `O=C(O)c1ccccc1C(=O)Nc1ccc(-c2ccccc2)cc1`, the Potency result in assay [1], in [6], in [7], in assay [11], in [2] and in assay [3] was “inactive” in each case. In addition, the Potency result in assay [4] and in assay [5] was “inactive” each time.

Regarding `C=CCc1ccc(O)c(-c2ccc(O)c(CC=C)c2)c1`, the Potency in assay [1] is 16.6 µM (active); in [8], 14.8 µM (active); in assay [10], 20.9 µM (active); in assay [7], 18.7 µM (active); in assay [11], 20.9 µM (active); in assay [5] it was 23.5 µM (active).

Consider `NC(=O)c1cnc(-c2ccc(C3(N)CCC3)cc2)c(-c2ccccc2)c1`, for which the Potency is 16.6 µM (active) in assay [8]; 13.2 µM (active) in assay [10]; 5.9 µM (active) in assay [7]; 1.32 µM (active) in assay [11]; 20.9 µM (active) in [3]. In addition, the Potency entry in [9] was “inactive”.

For the molecule `CC1CCC(C(=O)N(c2cc(C#CC(C)(C)C)sc2C(=O)O)C2CCC(O)CC2)CC1` (stereo unspecified), the Potency entry in assay [1] and in assay [3] was “inactive” throughout. Moreover, the results for the Potency in assay [10] and in assay [11] were 26.4 µM (active) and 20.9 µM (active), respectively.

As to `COc1ccc(C2CC(c3ccccc3)=NN2c2ccc(S(N)(=O)=O)cc2)cc1` (stereo unspecified), the Potency result in [1] and in assay [3] was “inactive” throughout. Moreover, the Potency in [8] is 18.7 µM (active); in assay [10] it was 16.6 µM (active); in assay [7] it was 23.5 µM (active); in assay [11], 26.4 µM (active).

Turning to `Nc1ncnc2ccccc12`, the Potency result in assay [1], in assay [10], in assay [3], in assay [4] and in assay [5] was “inactive” in each case. Moreover, the results for the Potency in [9] and in assay [11] were 7.43 µM (active) and 20.9 µM (active), respectively.

Regarding `Cc1c[nH]c(C=C2C(=O)Nc3ccccc32)c1CCC(=O)O`, the Potency entry in [1], in assay [8] and in [2] was “inactive” throughout. Further, the Potency is 20.9 µM (active) in [11] and 33.2 µM (active) in [4].

For the molecule `O=C(NC1CCOCC1)c1ccc(-c2cc(-c3cn[nH]c3-c3ccccn3)ccn2)cc1`, the Potency entry in assay [1], in [8], in assay [6], in assay [7], in [11] and in [4] was “inactive” in each case. The Potency entry in [5] is “inactive”.
